Experimental data from the supplement of paper PMC6555819.

Each sequence was assayed on VDR:RXRa (NR concentration 270 nM, RXRa partner concentration 90 nM) (assay: PBM binding z-score (relative to random genomic background probes); higher = stronger binding; sequences stand for … in GC…GCGATTGACAGCGTAGAATGAAGG).
Procedure: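 Protein-binding microarray (Agilent 4x180K custom design, double-stranded 60-nt probes: 5' GC cap, 34-nt variable region, 24-nt constant primer region; full probe sequence given). Purified or IVT nuclear receptor:RXRα heterodimers (3:1 NR:RXRα, mostly 270:90 nM) or homodimers were incubated for 1 h in PBS with 2% milk and no ligand, then detected with Alexa488 antibodies. Fluorescence from o1-orientation probes (~5 replicates averaged) was converted to z-scores against 500 random hg19 background probes. Variable regions are seed direct-repeat (DR0–DR5) sites, all their single-nucleotide variants and half-site ablations.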
CGTCCAAGGTCAAAGATCAGTGAAGAGATGACGG showed a PBM binding z-score of 4.44. CCGACTGGGGCAAGGATACCATAACGCACAGCCA was tested, and the PBM binding z-score was -0.596. TCGAGTAGGTTACGAATGGGGCATTCAGCTTTCT showed a PBM binding z-score of -0.137. Work on TAGCCTAGGTCATTGGGCCAGTATTGTACGCATC yielded a PBM binding z-score of 2.26. With ACTAGCATGCCAAGGGTCACTCAAGATTAGTCCG the PBM binding z-score was 2.93. GCTCGGCGGACAAGGTCAGAGCTTTGTCCGTAGA showed a PBM binding z-score of 0.376. For CCTACTGTGCCAAGGTCATTGATCAGTCAAAGCA, the PBM binding z-score was 3.52. TCATATAGGTAATACAGGAGAAAGTCGGCATCTA was tested, and the PBM binding z-score was 0.996. Sequence AGAACGAGGGCAATGAGTTGACAGCACGGGTGGC has a PBM binding z-score of 5.03. Sequence TCTCGGAGGACACGAAGGTCGGAGCTTTCCAGAG has a PBM binding z-score of 0.528. Sequence ATCTCTAGGTAAAGATAGATCAGTGAATGCAAAT has a PBM binding z-score of 0.00458. Work on CCTTACGGGTCACTGCCAGGTTATAGCATTTGGA yielded a PBM binding z-score of 3.73. Work on TAGCCTAGGTCAGGGGCCAGTATACCACGCGAAC yielded a PBM binding z-score of 0.706. Work on GGAACGAGGGCATTCGAGTTGATGGCATGGCGAT yielded a PBM binding z-score of 3.36. Sequence TCTATTAGTTGATTAGGGCAACGGAAACAGCGGA has a PBM binding z-score of 0.621. For TCATGTAGGTAAATGCTAGGTGAAAGTCCGATCT, the PBM binding z-score was 0.587. CCACACAGGTGAGAAGGTAACTCAGCCTCGATTA was tested, and the PBM binding z-score was 0.0106. With CCTATTAGTTGACCCTAAGGGCAACCGAAGCTCG the PBM binding z-score was 3.74. For TCGAGCAGGTTACCAATGGGGCATTCAGCTTTCT, the PBM binding z-score was 0.08. Work on CTCGTAAGGTCGGTTGAGGTGAGTATACGGATAA yielded a PBM binding z-score of 1.75. With TAGCCTAGGTCATTCAGGGGCCAATATAGAAAGC the PBM binding z-score was 3.77. For CCGACTGGGGTAAGGTTACCATAACGCACAGCCA, the PBM binding z-score was 0.525. For CCTCGGAGGACAAAAGGTCAGAGCTGTCCGCTTT, the PBM binding z-score was 3.17. Sequence CCTGCTAGGTCAATGGTGAGCTAAAGCAGCTCGC has a PBM binding z-score of 0.217. CAAACTAGGTCAAGGTCAAGGTCGGTTTGTGCCA gave a PBM binding z-score of 5.24. GCTAGCAGGCCATTTGGTTCACTCAATGACGGGC was tested, and the PBM binding z-score was 1.28. For TCATATAGGTAAACAGGTGCAAGTCCGTAAGTTA, the PBM binding z-score was 3.49. Sequence AGAACGAGGGCACGCTGAGTTGAGAGCAGAGTAG has a PBM binding z-score of 1.59. With AGAATGAGGTGACCAAAGATCAGGGAAACGCTTG the PBM binding z-score was 0.0943. With TAGCCTAGGTCAGTCAGGGGCCAGTATAGAAAGC the PBM binding z-score was 0.785. CGAACGAGGGCATGAGTTAATAGCAAATGCCGAT gave a PBM binding z-score of 0.731. With GCAGACAGGTGAAACGCACGTAACTCAGGGTGGC the PBM binding z-score was -0.568. In the case of AGAACGAGGGCACGCTTAGTTGATAGCAGAGTAG, the PBM binding z-score is reported as 1.19. In the case of TCGAGTGGGTTACCAATGGGGCATTCAGCTTTCT, the PBM binding z-score is reported as 0.0141. In the case of ATCTCTAGGTAACCCAGTTCAGTGAATGCCGAAC, the PBM binding z-score is reported as 2.74. CCAGACAGGTGAGAAGGTAGCTCAGCCTCGATTA showed a PBM binding z-score of -0.387. Sequence ATCTCTAGGTAACAAGTCCAGTGAAAGAGAGGAC has a PBM binding z-score of 0.103. With TCGAGTAGGTTAGGGTCATTCAGAATGGCGTCGA the PBM binding z-score was 4.32. Work on CAAACTAGGTCACCGGAAGGTGAAAGTCCGCATG yielded a PBM binding z-score of 3.4. Work on CCGACTGGGGCAGTAAGGTTACCATACCATCCGG yielded a PBM binding z-score of 0.907.
